# Source: PubChem (National Center for Advancing Translational Sciences (NCATS))
# Shown are actives, neighbours in structure and some others; about 8.7% of the full set was active somewhere.
# ALOX12 inh = Primary qHTS assay for inhibitors of human arachidonate 12S-lipoxygenase (ALOX12): Round 2; Polyunsaturated fatty acid lipoxygenase ALOX12 (Homo sapiens), P18054; purified 12hLO, xylenol orange hydroperoxide absorbance; Potency, µM (titrated, usually from 108 µM), most hits filed as inhibitors; 1.1% of 580,000 active; AID 1671190, 2021
#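 Hydroperoxide product was detected by ferrous iron/xylenol orange as the 573 to 405 nm absorbance ratio. Arachidonic acid at 40 uM (final) was turned over for 30 min at room temperature by 150 nM human 12hLO, pH 7.0 Hepes buffer, after 15 min compound preincubation.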
# Sfp PPTase inh = qHTS Assay for Inhibitors of Bacillus subtilis Sfp phosphopantetheinyl transferase (PPTase); 4'-phosphopantetheinyl transferase ffp (Bacillus subtilis), Q9F4F7; Biochemical Sfp PPTase activity, qHTS; Potency, µM, usual class: inhibitors; 3.5% of 310,000 active; AID 1490, 2009;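 also: the enzyme is Sfp with the accession as filed and its product quenches rhodamine fluorescence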
#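 Compounds were incubated with enzyme (final 15 nM) for 15 min at room temperature before substrate addition started the reaction. Fluorescence at 525 nm excitation, 598 nm emission was recorded immediately and after 30 minutes.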
# HP1b chromo inh = HTS for Inhibitors of HP1-beta Chromodomain Interactions with Methylated Histone Tails. AlphaScreen HP1-beta / biotin-H3K9me3 peptide binding. Potency, µM (series often up to 114 µM), actives largely listed as inhibitors. 0.56% of 390,000 active. AID 540317, 2011; also: nearly all actives have a fitted effect of over 70% in size
# Target sequence (P83916 whole entry, looked up): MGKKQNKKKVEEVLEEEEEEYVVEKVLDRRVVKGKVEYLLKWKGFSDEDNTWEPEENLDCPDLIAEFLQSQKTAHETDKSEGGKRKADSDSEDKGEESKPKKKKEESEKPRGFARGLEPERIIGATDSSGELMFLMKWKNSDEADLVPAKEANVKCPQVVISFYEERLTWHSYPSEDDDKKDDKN
#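 AlphaScreen: HP1-beta (50 nM) preformed 30 min with biotin-H3(1-18)K9me3 peptide (50 nM) in PBS pH 7.4, 0.01% Tween-20. Compound added for 30 min at RT, then streptavidin donor/nickel chelate acceptor beads (10 ug/mL) for 30 min.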
# BAZ2B block = qHTS Assay for Inhibitors of BAZ2B; AlphaScreen BAZ2B-H3K14Ac peptide displacement; Potency, µM (series often up to 114 µM), usual class: inhibitors; 4.4% of 360,000 active; AID 504333, 2011; also: nearly all actives have a fitted effect of over 60% in size
#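 BAZ2B 50 nM plus b-H3(5-23)K14Ac 50 nM, PBS pH 7.4/0.01% Tween-20, 30 min RT; compound added (max 110 uM), 30 min RT; streptavidin donor/Ni-chelate acceptor beads 10 ug/mL final, 20 min dark; AlphaScreen read.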
# JMJD2A Tudor = qHTS Assay for Inhibitors of JMJD2A-Tudor Domain; Lysine-specific demethylase 4A (Homo sapiens), O75164; Potency, µM (highest dose often 114 µM), actives largely listed as inhibitors; 4.4% of 390,000 active; AlphaScreen JMJD2A-Tudor / H3K4me3 peptide binding; also: nearly all actives have a fitted effect of over 50% in size
# G9a inh = qHTS Assay for Inhibitors of Histone Lysine Methyltransferase G9a | Histone-lysine N-methyltransferase EHMT2 (Homo sapiens), Q96KQ7 | Potency, µM (doses to about 102 µM), most hits filed as inhibitors | 8.8% of 350,000 active | AID 504332, 2011 | G9a H3K9 monomethylation, AlphaScreen, 2 h; also: nearly all actives have a fitted effect of over 75% in size
# Target sequence (Q96KQ7 913-1193 limits assumed): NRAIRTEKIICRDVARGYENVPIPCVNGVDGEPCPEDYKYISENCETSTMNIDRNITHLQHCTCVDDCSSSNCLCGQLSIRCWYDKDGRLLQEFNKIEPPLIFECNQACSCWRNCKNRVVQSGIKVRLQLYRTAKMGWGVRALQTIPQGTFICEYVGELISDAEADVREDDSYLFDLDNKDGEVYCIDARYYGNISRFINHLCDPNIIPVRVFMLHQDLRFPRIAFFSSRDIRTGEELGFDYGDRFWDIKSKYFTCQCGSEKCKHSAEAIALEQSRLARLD
#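 AlphaScreen read-out: biotin-H3K9 peptide (500 nM) methylation by 20 nM enzyme with 20 uM SAM, 2 h at room temperature after 15 min compound preincubation; anti-monomethyl H3K9 antibody plus donor/acceptor beads, 10 min dark.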
# Hits are given with their value; . = inactive; ? = inconclusive; / = no result given; [ ] = another dose, or the depositor's remark. Calls follow the shape of the dose curve; as a rule, active = well fitted curve in the direction sought with a large enough effect; inconclusive = small, poorly fitted or top-dose-only effect, or another doubt; inactive = no such curve, though single readings can be large; an effect the other way counts as inactive or inconclusive.
SMILES,ALOX12 inh,Sfp PPTase inh,HP1b chromo inh,BAZ2B block,JMJD2A Tudor,G9a inh
Cc1ccc(C(C)NC(=O)Nc2ccc(Cl)cc2F)c(C)c1 (stereo not drawn),.,/,/,/,/,/
O=C(NCC1CN(Cc2ccccc2)CCO1)C1CCCC1 (stereo not drawn),.,/,/,/,/,/
CCOC(=O)N1CCN(C(=O)c2nn3c(C(F)(F)F)cc(-c4ccccc4)nc3c2Cl)CC1,.,/,/,/,/,/
Cc1cc(C)c2c(=O)[nH]c(SCC(=O)c3ccccc3)nc2n1,.,/,/,/,/,/
Cc1nc(C23CC4CC(CC(C4)C2)C3)cs1,.,/,/,/,/,/
Cc1occc1C(=O)Nc1sc2c(c1C(N)=O)CCCCC2,.,25.1µM,.,.,.,12.6µM
COc1ccc(-n2c(Cc3cccn3C)nnc2SCC(=O)NC2CCCC2)cc1,.,.,.,.,?,?
c1ccc(SSc2ccccn2)nc1,/,/,?,/,4µM,/
CSc1nc(Nc2ccccc2)c(C#N)c(-c2ccccc2)n1,.,/,/,/,/,/
N/C(COc1ccc(C(=O)O)cc1)=N\O,.,.,.,?,.,50µM
O=C(CSc1nnc(Cc2cccs2)n1Cc1ccco1)Nc1ccc(Cl)cc1Cl,?,28.2µM,.,?,.,?
Cc1cccc(Nc2nc(-c3ccc4c(c3)OCCO4)cs2)c1,?,.,.,50.1µM,?,7.94µM
O=C(c1noc2c1CCCC2)N1CCN(c2ccc(F)cc2)CC1,.,.,.,.,.,.[2.33 µM]
Cn1c(SCC(=O)N2CCN(c3ccccc3)CC2)nnc1-c1ccccc1,.,.,.,.,.,50.1µM
CC(C)(C)C(=O)CSc1ncccn1,?,44.7µM,.,?,?,?
CCOC(=O)CC(NC(=O)c1cc2cccc(OC)c2oc1=O)c1cccc([N+](=O)[O-])c1 (stereo not drawn),?,50µM,.,.,?,32µM
S=c1[nH]c(-c2ccc(Cl)cc2Cl)cs1,13µM,/,/,/,/,/
CCOC(=O)c1[nH]c(C)c(/C(O)=C2\C(=O)C(=O)N(CCCN(C)C)C2c2ccncc2)c1C (stereo not drawn),/,.,/,.,/,.
CCOC(=O)C1=CNS(=O)(=O)NC1c1ccc2ccccc2c1 (stereo not drawn),32µM,/,.,/,.,/
Cc1[nH][nH]c(=O)c1C(c1ccc(Br)cc1)c1c(C)[nH][nH]c1=O,.,.,.,.,.,.
O=C(NNc1ccc(F)cc1F)C1CCC1,.,.,.,.,.,18µM
O=C(Nc1ccc(F)cc1Cl)c1nc2ccccc2nc1N1CCCC1,.,/,/,/,/,/
O=C(C1CCN(c2nc(-c3ccccc3)nc3c2CCC3)CC1)N1CCCNCC1,.,/,/,/,/,/
CC(=O)Nc1ccc(-c2csc(NNC(=O)c3ccc(C)cc3)n2)cc1,.,7.9µM,.,.,.,?
CC(NS(=O)(=O)c1ccccc1)C(=O)Nc1nccs1 (stereo not drawn),.,.,.,.,.,.
SMILES,ALOX12 inh,Sfp PPTase inh,HP1b chromo inh,BAZ2B block,JMJD2A Tudor,G9a inh
Cc1cccc(/C=N/NC(=O)c2cccc(Cl)c2)n1,.,.,.,.,.,.
CCN1C(=O)CC(C(=O)OC)=C1C,.,.,.,.,.,.
O=c1oc(-c2ccccc2)nc2sc3c(c12)CCC3,?,.,.,50µM,.,.
Cn1c(=O)c2c(SCC(=O)NCC3CCCO3)nc(-c3cccs3)nc2n(C)c1=O (stereo not drawn),/,.,/,.,/,50µM
O=C(Cc1c(Cl)cccc1Cl)Oc1ccc(OCc2ccccc2)cc1,.,/,/,/,/,/
Cc1ccc(C(=O)N2CCN(c3ccccn3)CC2)cc1,.,.,.,.,.,.
COC(=O)c1ccccc1NC(=O)Cn1c(=O)n(Cc2ccccc2)c(=O)c2c(C)c(C)sc21,.,79µM,.,.,.,.
CCOC(=O)c1cc(S(=O)(=O)NCc2ccc(Cl)cc2)[nH]n1,.,/,.,?,.,7.9µM
